Results reported in PubChem BioAssay (NCATS).
Calls of active or inactive are those of the source.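 The calls were made as follows: active = compounds whose dose series gives a full or clear partial fitted curve of increased nuclear translocation; inconclusive = weak partial curve or effect only at the top dose; inactive = no dose-dependent translocation response.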

molecular target: Glucocorticoid receptor (Homo sapiens) (UniProt P04150); experiment: GR-GFP Redistribution (AID 450); details: U2OS GR-GFP nuclear translocation, laser cytometry, 2 h
Sequence (P04150 whole entry, looked up): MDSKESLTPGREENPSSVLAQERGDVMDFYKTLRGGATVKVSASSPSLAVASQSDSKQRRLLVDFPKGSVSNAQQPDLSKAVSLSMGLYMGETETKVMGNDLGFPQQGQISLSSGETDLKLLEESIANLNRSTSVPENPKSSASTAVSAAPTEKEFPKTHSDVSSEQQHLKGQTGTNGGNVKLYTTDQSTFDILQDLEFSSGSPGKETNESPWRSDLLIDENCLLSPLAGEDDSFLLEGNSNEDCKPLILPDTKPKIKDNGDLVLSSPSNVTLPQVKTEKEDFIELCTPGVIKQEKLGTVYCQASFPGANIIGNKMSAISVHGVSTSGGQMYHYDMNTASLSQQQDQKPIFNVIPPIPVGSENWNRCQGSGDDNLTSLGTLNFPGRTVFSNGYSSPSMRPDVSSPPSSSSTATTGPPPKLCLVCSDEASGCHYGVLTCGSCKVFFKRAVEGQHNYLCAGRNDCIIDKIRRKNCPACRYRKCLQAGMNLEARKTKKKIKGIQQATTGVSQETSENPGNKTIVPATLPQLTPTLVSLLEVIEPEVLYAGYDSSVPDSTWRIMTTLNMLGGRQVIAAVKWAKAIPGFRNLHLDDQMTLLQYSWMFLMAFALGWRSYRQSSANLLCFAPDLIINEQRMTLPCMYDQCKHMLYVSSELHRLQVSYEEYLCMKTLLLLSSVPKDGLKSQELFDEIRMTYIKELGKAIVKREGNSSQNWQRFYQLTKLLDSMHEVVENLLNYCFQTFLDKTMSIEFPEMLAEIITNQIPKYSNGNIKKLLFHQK
From the text: NIH Molecular Libraries Screening Centers Network [MLSCN]
NIH Chemical Genomics Center [NCGC]
The glucocorticoid receptor (GR) Redistribution assay (BioImage) enables the visualization of GR cytoplasmic to nuclear translocation by the use of a GR-GFP fusion. GR is normally cytosolic, however ligands such as dexamethasone, cause nuclear translocation where the protein binds to response elements and interacts with various co-factors to modulate transcription. Because both functional agonists and antagonists can induce nuclear translocation, this assay can detect ligands regardless of their effects on gene expression. GR-GFP expressing U20S cells were used here. Dexamethasone was the positive control for translocation and data normalization. Detection of nuclear translocation was performed in 1536-well plates using the Acumen laser scanning plate cytometer (TTP LabTech). Validation of this assay and a detailed protocol have been described.
NCGC Assay Protocol Summary:
GR-GFP U2OS cells were maintained in DMEM with Glutamax and high glucose, 1% v/v penicillin-streptomycin, and 0.5 mg/mL Geneticin. For cell culture, 10% […] fetal bovine serum (FBS) was used (Invitrogen #26140-079). For cell plating 10% dextran, charcoal-stripped FBS (Hyclone SH30068.03) was used. U2OS cells were trypsin treated, suspended in medium, and passed through a 40 um basket filter. The cells were seeded at 600 cells/5 uL/well into clear-bottom black sided 1536-well plates and incubated for approximately 20 hrs, 37degC, 5%, CO2 in a tissue culture incubator. Twenty-three nL of compound was delivered by pin tool and the plates were incubated as above for 2 hrs. The compounds were tested as a 7-point titration ranging from 46 uM to 0.6 nM. The cells were fixed using the Kalypsys Washer/Dispenser station. The fixing protocol involved aspiration of the cell media, addition of 6 uL/well of PBS, aspiration of PBS, addition of 5uL/well of 100% methanol, aspiration of methanol, and addition of 3 uL/well PBS with 1.5 uM propidium iodide (PI). The plates were read by the Acumen Explorer using a 1 x 8 um scan of the whole well area. PI fluorescence triggered the collection of PI and GFP signals. A nuclei population was defined by a 10 to 100 um width and depth filter that eliminated small and large fluorescent particles. Two subpopulations of nuclei were then defined by peak intensity of GFP fluorescence to obtain translocated and untranslocated objects. The number of translocated objects was used for data normalization.
Keywords: NIH Roadmap, MLSCN, MLI, MLSMR, sOGT, qHTS, NCGC
Potency is read from the fitted curve at half-maximal effect.

Row | Compound | Potency
1 | FC(F)(F)c1ccccc1-c1nccc(N2CCNCC2)n1 | > 46 µM (inactive)
2 | CN(C)c1ccc(-c2ccc3ncnc(-n4ccnc4)c3c2)cc1 | > 46 µM (inactive)
3 | CN(C)c1ncc2nc(-c3cn(C)c4ccccc34)c(=O)n(C[C@H]3CCCO3)c2n1 | > 9.22 µM (inactive)
4 | COc1cccc(-c2nccc(-n3ccnc3)n2)c1 | > 46 µM (inactive)
5 | N#CCCn1c(=O)cnc2cnc(Oc3ccccc3)nc21 | > 9.22 µM (inactive)
6 | CN1CCN(c2ncc3ncc(=O)n(C[C@H]4CCCO4)c3n2)CC1 | > 9.22 µM (inactive)
7 | CN(C)Cc1ccccc1-c1cncnc1Nc1ccccc1 | > 46 µM (inactive)
8 | c1nc(N2CCNCC2)c2cc(-c3ccc4c(c3)OCO4)ccc2n1 | > 46 µM (inactive)
9 | Cc1noc(C)c1-c1ccc2ncnc(Nc3ccc(F)cc3)c2c1 | > 46 µM (inactive)
10 | COc1ncc2ncc(=O)n(C[C@H]3CCCO3)c2n1 | > 9.22 µM (inactive)
11 | Cc1ccccc1-c1cc(NCc2ccccc2)ncn1 | > 46 µM (inactive)
12 | Cc1cccc(CNc2nc(-c3ccc4c(c3)OCO4)nc3ccccc23)c1 | > 46 µM (inactive)
13 | COc1cccc(Cn2c(=O)c(-c3cc(F)cc(F)c3)nc3cnc(N4CCN(C)CC4)nc32)c1 | > 9.22 µM (inactive)
14 | COc1ccc(CNc2ccnc(-c3ccccc3C(F)(F)F)n2)c(OC)c1 | > 46 µM (inactive)
15 | CCNc1ncc2nc(-c3cn(C)c4ccccc34)c(=O)n(Cc3cccc(OC)c3)c2n1 | > 9.22 µM (inactive)
16 | CN1CCN(c2nc(-c3ccccc3C(F)(F)F)nc3ccccc23)CC1 | > 46 µM (inactive)
17 | COc1ccc(-n2c(=O)c(-c3cccc(C#N)c3)nc3cnc(N4CCNCC4)nc32)cc1 | > 9.22 µM (inactive)
18 | Cc1ccccc1-c1cncnc1N(C)Cc1ccco1 | > 46 µM (inactive)
19 | COc1ccc(-n2c(=O)c(-c3cccs3)nc3cnc(OC)nc32)cc1 | > 9.22 µM (inactive)
20 | COc1ccccc1CNc1nc(-c2c(C)noc2C)nc2ccccc12 | > 46 µM (inactive)

Row | Compound | Potency
21 | CN1CCN(c2ncc3nc(CCc4ccccc4)c(=O)n(C4CC4)c3n2)CC1 | > 9.22 µM (inactive)
22 | COCCn1c(=O)c(-c2ccc(F)cc2)nc2cnc(OCc3ccccc3)nc21 | > 9.22 µM (inactive)
23 | N#Cc1ccccc1-c1nc(NCCN2CCOCC2)c2ccccc2n1 | > 46 µM (inactive)
24 | c1nc(NC2CCNCC2)c2cc(-c3ccc4c(c3)OCO4)ccc2n1 | > 46 µM (inactive)
25 | COc1cccc(Nc2ncc3nc(CCc4ccccc4)c(=O)n(C)c3n2)c1 | > 9.22 µM (inactive)
26 | O=c1c(-c2cc(F)cc(F)c2)nc2cncnc2n1-c1ccccc1 | > 9.22 µM (inactive)
27 | COCCn1c(=O)cnc2cnc(OC)nc21 | > 9.22 µM (inactive)
28 | N=C1Sc2ccccc2C2=NCCCN12 | > 46 µM (inactive)
29 | O=c1c(-c2ccccc2)nc2cnc(Oc3ccccc3)nc2n1Cc1cccs1 | > 9.22 µM (inactive)
30 | COc1ccc2[nH]cc(CCNc3ncncc3-c3c(C)noc3C)c2c1 | > 46 µM (inactive)
31 | c1cncc(-c2cncnc2-n2ccnc2)c1 | > 46 µM (inactive)
32 | O=c1cnc2cnc(Oc3cccc(Cl)c3)nc2n1C[C@H]1CCCO1 | > 9.22 µM (inactive)
33 | COc1ncc2nc(-c3ccc(F)cc3)c(=O)n(C3CC3)c2n1 | > 9.22 µM (inactive)
34 | COCCNc1ccnc(-c2ccccc2CN(C)C)n1 | > 46 µM (inactive)
35 | O=c1cnc2cnc(Nc3ccccc3)nc2n1Cc1ccc(F)cc1 | > 9.22 µM (inactive)
36 | Clc1ccccc1-c1cncnc1NCc1cccs1 | > 46 µM (inactive)
37 | Cc1cnc(CNc2ncncc2-c2c(C)noc2C)cn1 | > 46 µM (inactive)
38 | c1cncc(CNc2ncnc3ccc(-c4ccoc4)cc23)c1 | > 46 µM (inactive)
39 | COc1cccc(-c2ccc3ncnc(NCc4cccnc4)c3c2)c1 | > 46 µM (inactive)
40 | CC(C)=CCc1c2c(c3occ(-c4ccc(O)c(O)c4)c(=O)c3c1O)C=CC(C)(C)O2 | > 46 µM (inactive)
